Source: PubChem BioAssay
An excerpt weighted towards active compounds, which were near 15% of everything screened.
Sm TGR block = inhibitors of Schistosoma mansoni thioredoxin glutathione reductase | Potency, µM (series often up to 114 µM), without a hit: at the highest dose activity change, negative = inhibition, actives largely listed as inhibitors | 360,000 compounds, 3% hits | AID 485364 | purified TGR, DTNB reduction, TNB absorbance 405 nm | Q962Y6; also: potency is read from the fitted curve at half-maximal effect; % is scaled to controls: 0 for no effect and ±100 for the full control effect; nearly all actives have a fitted effect of over 60% in size
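Kinetic colorimetric format: TGR-catalysed, NADPH-driven DTNB reduction monitored via TNB absorbance. Enzyme dispensed at 20 nM; compound exposure 15 min at room temperature before reaction start.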
HCV inh = blocks hepatitis C virus. Huh7.5.1 HCVcc-Cre infection, luciferase reporter, 44 h. 340,000 compounds, 3.4% hits. Potency, µM (titrated, usually from 41.8 µM), for inactives: top-dose activity change, negative = inhibition, most hits filed as inhibitors. AID 651820; also: potency is read from the fitted curve at half-maximal effect; % is scaled to controls: 0 for no effect and ±100 for the full control effect
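Antiviral activity was scored by luciferase reporter output from cells infected with HCVcc-Cre (~0.5 moi) in presence of compound, 44 h infection period, cells seeded 1,000/well 4 h prior.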
Pf growth 96h = inhibits malaria parasite growth, 96 h; P. falciparum luciferase reporter growth, 96 h; 320,000 compounds, 6.9% hits; Potency, µM (titrated, usually from 28.7 µM), for inactives: at the highest dose activity change, negative = inhibition, actives largely listed as inhibitors; AID 504834; also: potency is read from the fitted curve at half-maximal effect; % is scaled to controls: 0 for no effect and ±100 for the full control effect
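P. falciparum expressing integrated firefly luciferase, in erythrocytes at 2% hematocrit, 0.05% parasitemia, incubated with compounds 96 h at 37 C, 5% CO2. Growth inhibition read as loss of luminescence; two-generation exposure targets delayed-death apicoplast inhibitors.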
Pf growth 48h = P. falciparum growth inhibition at 48 hours (one generation) | P. falciparum luciferase growth in erythrocytes, 48 h | Potency, µM (series often up to 28.7 µM), for inactives: at the top dose activity change, negative = inhibition, usual class: inhibitors | 310,000 compounds, 5.9% hits | AID 504832; also: potency is read from the fitted curve at half-maximal effect; % is scaled to controls: 0 for no effect and ±100 for the full control effect
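Erythrocytes infected with P. falciparum carrying an integrated firefly luciferase reporter (2% hematocrit, 0.1% parasitemia final) were exposed to compounds in RPMI 1640 with 0.5% Albumax at 37 C, 5% CO2. Growth inhibition was scored as reduced luminescence.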
SARS PLP yeast = blocks SARS-CoV papain-like protease in a yeast assay; 330,000 compounds, 0.19% hits; Potency, µM (titrated, usually from 32.9 µM), for the others: at the top dose activity, positive = growth rescue, most hits filed as activators; S. cerevisiae expressing SARS-CoV PLpro, growth rescue; AID 485353; calls by dose curve; also: potency is read from the fitted curve at half-maximal effect; 0% is about no effect; nearly all actives have a fitted effect of over 55% in size
HCMV antiviral = human cytomegalovirus inhibition; activity change, negative = inhibition, % at 57.5 µM; HFF cells, HCMV-luciferase reporter, 72 h; active compounds read low; 410,000 compounds, 4.5% hits; in the data active = activity change below about -60%; inconclusive = no clear call, values can overlap the other calls; inactive = above about -39%; also: % is scaled to controls: 0 for no effect and ±100 for the full control effect
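Luciferase read-out from HCMV-luciferase-infected HFFs (MOI 1 PFU/cell) 72 h post infection at 37C; compounds added after 16 h cell attachment; activity normalized between buffer-only basal and Salinomycin (10uM) inhibitor controls.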
Numbers without * were called inactive; u = inconclusive; x = no result shown; [ ] = dose if it differs, or a comment. Unless noted, calls follow the shape of the dose curve; as a rule, active = well fitted curve in the direction sought with a large enough effect; inconclusive = small, poorly fitted or top-dose-only effect, or another doubt; inactive = no such curve, though single readings can be large; an effect the other way counts as inactive or inconclusive.

SMILES	Sm TGR block	HCV inh	Pf growth 96h	Pf growth 48h	SARS PLP yeast	HCMV antiviral
Cc1cccc(OCc2nnc(SCC(=O)O)n2-c2ccccc2)c1	9%	10%	2%	2%	1%	-15
CC(C)NC(=O)C1(C)CCCN1C(=O)c1cc(C#N)cs1 (stereo unspecified)	x	x	x	x	x	-6
O=C1CC(c2ccco2)CC(O)=C1C=NCCN1CCN(C2CC(=O)N(c3ccccc3)C2=O)CC1 (stereo unspecified)	u	5%	-11%	8%	-20%	5
Cc1nc2cc(CO)ccc2n1C	-3%	0%	9.3µM*	7%	-1%	22
O=c1c2c(nc3cc(-c4cccc(Cl)c4)[nH]n13)CCC2	u	u	u	31%	3%	36
O=C(Nc1ccc2nc(-c3ccccc3)[nH]c2c1)c1cccs1	0%	u	u	x	-5%	-79*
Cc1ccc(C(=O)C(NC(=O)c2ccco2)Nc2sc3c(c2C(N)=O)CCCC3)cc1 (stereo unspecified)	28µM*	-3%	28%	u	1%	x
COc1cccc(C(=O)OCCN2CCOCC2)c1	-7%	-4%	11%	15%	0%	19
Cc1ccccc1CN(c1ccc(C(=O)N/N=C/c2ccc(OCC(N)=O)cc2)cc1)S(C)(=O)=O	x	9%	-49%	u	0%	-6
CCn1c(SCC(=O)NC2CCCCC2)nnc1-c1ccccc1F	0%	-5%	u	-15%	-3%	-30
C[C@@H]1CN([C@H](C)CO)C(=O)CCCn2cc(nn2)CO[C@H]1CN(C)S(=O)(=O)c1ccc(-c2ccccc2)cc1	x	x	x	x	x	-13
Nc1nonc1C(=O)NCCNCc1cc(Br)ccc1OCc1ccccc1F	-3%	10µM*	u	3.3µM*	-1%	-62*
CCn1c(CN2CCN(C(c3ccccc3)c3ccccc3)CC2)nc2c1c(=O)n(C)c(=O)n2C	u	u	3.3µM*	x	2%	x
Cc1ccc(Nc2nc(NCc3ccccc3)nc3ccsc23)c(C)c1	x	x	x	x	x	-62*
O=C1ON=C(c2ccccc2)/C1=C/c1ccccc1	u	6%	u	50%	1%	10
O=C(CC1CCCC1)N1CCN(S(=O)(=O)c2cccc(F)c2)CC1	x	9%	x	x	x	-11
CCCNC(=O)c1onc(CSc2ccc(Cl)cc2)c1C(=O)NC(C)C	0%	u	4.7µM*	12µM*	3%	11
Cc1ccccc1NC(=O)C1CCN(S(=O)(=O)c2ccc3c(c2)NC(=O)C(C)S3)CC1 (stereo unspecified)	8%	-10%	u	u	0%	-32
CCOc1ccccc1NC(=O)C(OC(=O)c1ccc(NC(=O)CC#N)cc1)c1ccccc1 (stereo unspecified)	-1%	u	2.3µM*	5.2µM*	-3%	26
Cc1sc2nc(CN3CCCC3)nc(N3CCC(C(N)=O)CC3)c2c1C	-6%	u	9.3µM*	x	-18%	-24
Cc1ccsc1C(=O)OCC(=O)c1ccc(OC(F)F)cc1	-12%	-9%	45%	72%	2%	-14
CC(=O)OC(COC1C[C@@H]2CC[C@@]1(C)C2(C)C)C[N+]1(C)CCCCC1 (stereo partly specified)	-5%	29%	2.9µM*	3.3µM*	1%	-18
COC(=O)c1sccc1NC(=O)Nc1ccc(F)cc1F	-2%	19%	12µM*	-2%	-1%	4
CCc1nc2c(OCc3ccc(Cl)cc3)cccn2c1N(C)C(=O)c1ccco1	x	x	x	x	x	-77*
COc1ccc(C)cc1NC(=O)N(Cc1ccc(C)o1)C1CCN(C(C)=O)CC1	-1%	x	x	x	x	26
Cc1cc(C)c2c(n1)nn1c(NCCCN(C)C)cc(C)nc21	u	22µM*	u	-5%	-2%	95
